The source of these data is PubChem BioAssay (NCI).

Compounds without any hit were thinned out: in the full panel of roughly 83,000, 20% have a hit.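 The test compound was applied at a single concentration to cells in 96-well plates for 48 hours, and percent growth was recorded.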 A number with no mark means an inactive call. Calls of active or inactive are those of the source. How the source made its calls: active means growth percent below 10; inactive means the rest.

This assay has as its system HL-60(TB) leukemia. Briefly: NCI-60 one-dose screen, 48 h (100 = growth as untreated, 0 = no growth, -100 = all killed). The settings on record: 10 µM unless noted.
Consider `Cc1cc(N2CCN(CCNc3ccnc4cc(Cl)ccc34)CC2)nc(N2CCOCC2)n1`, for which the growth was 44.8%. For the molecule `CC(C)(C)[Si](C)(C)OC1[C@@H](CNC(=O)NC(=O)CCl)O[C@@H](n2cnc3c(N)ncnc32)[C@H]1O[Si](C)(C)C(C)(C)C` (stereo not given in full), the growth was -64.2% (active). The result for `C=CC(=O)Nc1cccc(Oc2nccc(Nc3nnc(-c4ccc(Br)cc4)s3)n2)c1` reads 121%. The result for `COC[C@H](C)n1c(C2CCOCC2)nc2cnc3cc(-c4c(C)noc4C)c(OC)cc3c21` reads 31.5%.

`COc1cc2cc3c(nc2cc1OC)CCN3Cc1ccc(NC(=O)Nc2ccc(F)cc2F)cc1`: the growth is 80.5%. For `COc1cc2c(c(OC)c1OC)-c1ccc(NNC(=S)N(Cc3cccc(C[N+](Cc4cccc(CNC56CC7CC(CC(C7)C5)C6)c4)(Cc4cccc(CNC56CC7CC(CC(C7)C5)C6)c4)Cc4cccc(CN(C(=S)NNc5ccc6c(cc5=O)[C@@H](NC(C)=O)CCc5cc(OC)c(OC)c(OC)c5-6)C56CC7CC(CC(C7)C5)C6)c4)c3)C34CC5CC(CC(C5)C3)C4)c(=O)cc1[C@@H](NC(C)=O)CC2` (stereo not given in full), the growth was -63.4% (active).

Turning to `Cc1ccc(C2CC3c4ccccc4C2C2CCCCN32)cc1` (stereo not given), the growth was 52.8%. As for `Cn1c([N+](=O)[O-])cnc1C=C1C(=O)c2ccccc2C1=O`, the figure is 4.69% (active).

For `COc1ccc(-c2ncc(-c3ccccc3)[nH]2)cc1OC`, the growth is -30.2% (active). The result for `c1ccc2c(-c3c4ccsc4cc4[nH]c5ccccc5c34)c[nH]c2c1` reads 14.3%; that for `CC(=O)c1cc(C(=O)c2ccc3c(c2)Sc2ccccc2N3)c2c(C)cccn12`, -4.53% (active); that for `Cc1ccc(S(=O)(=O)Nc2c(Br)cc(Br)cc2C(N)=O)cc1`, 83%.

As to `O=C(CSc1nnc(-c2cc(-c3ccccc3)nc3ccccc23)n1-c1ccccc1)Nc1ccc(C(=O)/C=C/c2ccc(Cl)cc2)cc1`, the growth is 89%. As for `CCCCOc1ncnc2nc[nH]c12`, the figure is 99.4%; as for `O=[N+]([O-])c1ccc(C(Br)c2ccc([N+](=O)[O-])cc2)cc1`, 57.6%; as for `CCOC(=O)c1sc2nc(-c3cccc(O)c3)nc(N3CCOCC3)c2c1C`, 78.3%. As for `COCCOc1cc2ncnc(N3CCN(S(=O)(=O)c4ccccc4Cl)CC3)c2cc1OCCOC`, the figure is 56%; as for `Cc1nc2cc(Nc3nc(NCCO)nc(Nc4ccc(F)cc4)n3)ccc2n1Cc1ccccc1`, -26.8% (active). As for `NC(=S)N/N=C(\c1ccc(Cl)cc1)C1CC1`, the figure is 75.7%; as for `CC1=C(N2CCOCC2)C(N2CCOCC2)=C(C)C(=O)C1=O`, 97.3%; as for `COc1ccc(OC)c2c1C(=O)CC2C` (stereo not given), 103%. Regarding `O=C(O)c1ccc(P(=O)(O)O)c([N+](=O)[O-])c1`, the growth is 100%.

Take `COc1cc(C2CC(=O)Nc3c2ccc2ccccc32)cc(Br)c1OC` (stereo not given): the growth is -15.2% (active). As for `COC1=CC(=O)c2c(O)c3c(c(O)c2C1=O)CC(C)(O)OC3` (stereo not given), the figure is -57.1% (active); as for `COc1cc(NCC(O)CN(CC(C)C)CC(C)C)c2nc(C)ccc2c1` (stereo not given), 81.2%; as for `O=C(Nc1cc(F)cc2cccnc12)c1cnc(N2CCNCC2)cn1`, 77.1%. As for `O=c1c2cccc3c(NC4CCCCC4)ccc(c32)c2nc3ccccc3n12`, the figure is 62.6%; as for `CCNC(=O)Nc1ncccc1OCc1ccc(F)cc1`, 95.5%; as for `CC(=O)N1CCN(c2ccc(OCC3CO[C@](Cn4ccnc4)(c4ccc(Cl)cc4Cl)O3)cc2)CC1` (stereo not given in full), 56.5%. As for `COC(=O)/C=C1\S/C(=N\NC(=O)c2cc3ccc2/C=C\c2ccc(cc2)/C=C\3)N(Cc2ccccc2)C1=O`, the figure is -5.46% (active); as for `N#Cc1ncc(Br)c(NC2CCCCCC2)n1`, 111%. As to `Nc1ncnc2c1ccn2-c1cccc(NC(=O)c2ccc(N3CCOCC3)c(C(F)(F)F)c2)c1`, the growth is 54.1%. As for `COc1cc2nnc3c4cccnc4[nH]c3c2cc1OC`, the figure is -54.3% (active); as for `CCN(CC)CCCCCCCNc1cc(OC)cc2c(C)ccnc12`, 56.2%. Turning to `COc1ccc(CN2C(=O)OC(C)(COC(C)=O)C2=O)cc1` (stereo not given), the growth was 101%.

`O=C1CS/C(=N/c2nnc(-c3ccc(O)cc3)s2)N1`: the growth is 98.8%.

With `COc1ccc(-c2cnc3ccccc3n2)cc1`, the growth was 97%. As for `C[C@@H]1O[C@@H](O[C@@H]2C[C@H](c3ccc4c(c3O)C(=O)C3=C(C4=O)[C@@]4(O)C(=O)C[C@](C)(O)C[C@@]4(O)C=C3)O[C@H](C)[C@H]2O)CC[C@@H]1O[C@H]1C[C@@H](O)[C@H](O)[C@@H](C)O1`, the figure is 99.4%; as for `O[C@@H]1CCO[C@H](c2ccc3ccccc3c2)C1`, 102%. `Cc1ccc(C2CC(c3cccc(Nc4ccncc4)c3)=NN2c2ccc(Cl)cc2)cc1` (stereo not given): the growth is -55.6% (active).
